Laboratory results reported in PubChem BioAssay (Tox21).
Records with an inconclusive call do not appear. Where a call stands in place of a potency, no number is given. A number with no mark means an inactive call. Active and inactive are the calls of the source. The call rests on the fitted dose curve; in most records, active means well fitted cell-killing curve with a large enough effect in the repeat runs; inconclusive means weak or mixed curves, or effect the other way; inactive means no such curve, though single readings can be large or run the other way.

Test: qHTS assay for identifying genotoxic compounds that show differential cytotoxicity against isogenic chicken DT40 cell lines with known DNA damage response pathways - Rev3 mutant cell line (AID 743014); further: nearly all actives have a fitted effect of over 55% in size
Settings: chicken DT40 Rev3-/- viability, CellTiter-Glo, 40 h; series mostly up to 68.4 µM
From the text: National Center for Advancing Translational Sciences [NCATS]
NIH Chemical Genomics Center [NCGC]
U.S. Environmental Protection Agency [EPA]
National Institutes of Environmental Health Sciences [NIEHS]
National Toxicology Program [NTP]
U.S. Food and Drug Administration [FDA]
DNA repair pathways play a critical role in cellular homeostasis by repairing DNA damage induced by endogenous processes and xenobiotics. Isogenic chicken DT40 cell lines deficient in different DNA repair pathways can be used to identify genotoxic compounds and aid in characterizing the nature of the DNA damage induced. Two DNA repair-deficient cell lines with disrupted genes, Rad54/Ku70 or Rev3, were used to screen the Tox21 10K compound library. Possible genotoxicity was based on the presence of a significant increase in cytotoxicity in one or more of the DNA repair-deficient cell lines compared to that observed in the parental DNA repair-proficient cell line. CellTiter Glo viability assay (Promega, Madison, WI) was used to measure cell viability in these cells after compound treatment. This assay includes the data from the Rev3 mutant cell line.
Tox21 Assay Protocol Summary:
300 DT40 mutant cells in 5 uL/well were dispensed into white, solid-bottom 1536-well plates using a Multidrop Combi (ThermoFisher Scientific, Waltham, MA) dispenser. After the assay plates were incubated at 37 C/5% CO2 for approximately 0.5 hour, 23 nL of compounds dissolved in DMSO, positive controls or DMSO only was transferred into the assay plate by a pintool work station (Kalypsys, San Diego, CA). The assay plates were incubated at 37 C/5% CO2 for 40 hours. After 5 uL per well of CellTiter-Glo reagent was added into each well of the assay plates, the plates were incubated for 30 min at room temperature and the luminescence intensity of the plates was measured using a ViewLux (PerkinElmer, Shelton, CT) plate reader.
Potency means the concentration at half of the fitted maximal effect.

Row | SMILES | Potency | activity, negative = cytotoxicity
1 | O=S(=O)(c1cccc2cnccc12)N1CCCNCC1 | inactive | 
2 | Nc1cc(C(Cl)=C(Cl)Cl)c(S(N)(=O)=O)cc1S(N)(=O)=O | inactive | 
3 | C=CC(=O)OCCCCCC | inactive | 
4 | Cc1ccccc1C(=O)O | inactive | 
5 | CC(C)(C)CC(C)(C)N | inactive | 
6 | C1COCCO1 | inactive | 
7 | CC(C)c1cccc(C(C)C)c1N | inactive | 
8 | CC(C)(C)OC(=O)N1C[C@@H](F)C[C@H]1C(=O)O | inactive | 
9 | COc1cc(C(=O)N2CCOCC2)cc(OC)c1OC | inactive | 
10 | CC(C)CCCC(C)CCCC(C)CCCCC(C)CCCC(C)CCCC(C)C (stereo not given) | inactive | 
11 | C[C@H](O)C(=O)Nc1c(I)c(C(=O)NC(CO)CO)c(I)c(C(=O)NC(CO)CO)c1I | inactive | 
12 | N#CC1(O)CCCCC1 | inactive | 
13 | NS(=O)(=O)c1cc2c(cc1C(F)(F)F)NC(Cc1ccccc1)NS2(=O)=O (stereo not given) | inactive | 
14 | NC(=O)CCCCC1CCSS1 (stereo not given) | inactive | 
15 | CCCCCCC(=O)OCC | inactive | 
16 | FC(F)(F)C(F)(F)C(F)(F)C(F)(F)C(F)(F)C(F)(F)C(F)(F)C(F)(F)C(F)(F)C(F)(F)F |  | -1.46% [at 8.53 µM]
17 | CCC(=O)c1cccc(Cl)c1 | inactive | 
18 | CC(C)N1C(=O)c2ccccc2C1=O | inactive | 
19 | O=C1OC(=O)c2cc([N+](=O)[O-])ccc21 | inactive | 
20 | CCCCOCC(C)OCC(C)O (stereo not given) | inactive | 

Row | SMILES | Potency | activity, negative = cytotoxicity
21 | CCCCCCCCC=O | inactive | 
22 | C/C=C1\C(=O)C[C@H]2[C@@H]3CCC4=CC(=O)CC[C@]4(C)[C@H]3CC[C@]12C | 10.7 µM (active) | 
23 | COc1cc(CCC(C)=O)ccc1O | inactive | 
24 | Cc1c(C)n(CCN(C)C)c2ccc(C(=O)OCCN(C)C)cc12 | 7.5 µM (active) | 
25 | OCc1ccccn1 | inactive | 
26 | CC(C)(C)N(CCO)CCO | inactive | 
27 | CCCCCCC(CCCCCCCCCCC(=O)OCC(COC(C)=O)OC(C)=O)OC(C)=O (stereo not given) | inactive | 
28 | C=C(C)C(=O)NCCC[N+](C)(C)C | inactive | 
29 | CCN(CC)S(=O)(=O)c1ccc(C(=O)O)cc1 | inactive | 
30 | CCc1cc(S(=O)(=O)O)c2cc(C(C)C)cccc1-2 | inactive | 
31 | Cc1onc(-c2ccccc2)c1-c1ccc(S(N)(=O)=O)cc1 | inactive | 
32 | OC/C=C/c1ccccc1 | inactive | 
33 | CCCCCCOC(=O)c1ccccc1O | 27.3 µM (active) | 
34 | CC(C)COC(=O)C(C)C | inactive | 
35 | CCOC(=O)Nc1ccc2c(c1)N(C(=O)CCN1CCOCC1)c1ccccc1S2 | inactive | 
36 | CCCC(C)C(=O)O (stereo not given) | inactive | 
37 | CC(=O)NC(Cc1ccccc1)C(=O)O (stereo not given) | inactive | 
38 | COC(=O)c1ccc(C(=O)OC)c(C(=O)OC)c1 | inactive | 
39 | CSc1nc(NC2CC2)nc(NC(C)(C)C)n1 | 54.5 µM (active) | 
40 | CCCCC1CCCCC(=O)O1 (stereo not given) | inactive | 
